Among the data in PubChem BioAssay (NCI) are growth values, retold here.

SMILES strings stand for the structures. This is part of a sample that, as a whole, favours compounds with a hit. Of some 83,000 tested, about 20% had one in any assay.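 The endpoint reported here, percent growth, reads 100 for growth as untreated, 0 for no net growth and -100 for all cells dead.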 Values without a mark were called inactive. Calls of active or inactive are those of the source. The calls were made as follows: active = growth percent below 10; inactive = the rest.

This assay concerns SF-295 CNS. The assay is described as follows: NCI-60 one-dose screen, 48 h (100 = growth as untreated, 0 = no growth, -100 = all killed). The following applies: 10 µM.
Consider `CCOC(=O)c1sc2ncnc(Nc3ccc4c(cnn4C(=O)Nc4ccccc4)c3)c2c1C`, for which the growth was 98.3%.

For `CCOC(=O)c1cc(C(=O)c2ccc(Cl)cc2)n2ccc(-c3cc[n+](CC(=O)c4ccc(OC)cc4)cc3)cc12`, the growth is 106%.

Take `CC(CN(C)C)Oc1ccc(OC(C)CN(C)C)c2c1C(=O)c1ccccc1C2=O` (stereo not given): the growth was 48.2%.

As to `N#Cc1c(-c2ccc(Cl)cc2)n(O)c2ccccc12`, the growth was 42.1%.

For the compound `C=CCN(CC=C)C(=O)[C@H](CC)[C@@H]1CC[C@@H](C)[C@@H]([C@H](C)[C@@H](O)[C@@H](C)C(=O)[C@H](CC)C2O[C@]3(C=CC(=O)[C@]4(CC[C@@](C)([C@H]5CC[C@](O)(CC)[C@H](C)O5)O4)O3)[C@H](C)C[C@@H]2C)O1` (stereo not given in full), the growth is 5.69% (active).

As to `COc1cc(C2C(C#N)=C(N)Oc3cc(O)ccc32)cc(OC)c1OC` (stereo not given), the growth is 0.55% (active).

Take `O=C(CI)OCC(COC(=O)CI)OC(=O)CI`: the growth was 94.8%.

`Cc1ccc(C(=O)C2C(=O)C3CCC2C3)cc1` (stereo not given): the growth was 101%.

For the compound `CCc1ccc(C2=NN(c3ccc(S(C)(=O)=O)cc3)C(=O)CC2)cc1`, the growth is 9.24% (active).

`CC(C)(C)c1ccc(S(=O)(=O)Oc2ccc(NC(=O)C3CCCCC3)cc2)cc1`: the growth was 22.8%.

Consider `N#CC1=CC2CN(Cc3ccccc3)C1C1C(=O)N(c3ccccc3)C(=O)C21` (stereo not given), for which the growth was 98.7%.

For the compound `CN(C)CCCOc1ccccc1NC1=C(Cl)C(=O)C(Nc2ccccc2OCCCN(C)C)=C(Cl)C1=O`, the growth is -58.8% (active).

As to `CCOC(=O)c1cc(C(=O)c2cc(OC)c(OC)c(OC)c2)n2c1ccc1c3cccnc3ccc12`, the growth was 63.4%.

With `COc1cc2cc(Oc3ccc(NC(=O)c4ccccc4)cc3)c(C)nc2cc1OC`, the growth was 72.2%.

Turning to `COC(=O)c1cc2oc(/C=C3/SC(=S)N(N)C3=O)cc2n1Cc1ccccc1`, the growth was 68%.

`CC[C@@H](C(=O)[C@@H](C)[C@@H](O)[C@H](C)[C@@H]1O[C@@H]([C@@H](CC)C(=O)N(CC)CC)CC[C@@H]1C)C1O[C@]2(C=CC(=O)[C@]3(CC[C@@](C)([C@H]4CC[C@](O)(CC)[C@H](C)O4)O3)O2)[C@H](C)C[C@@H]1C` (stereo not given in full): the growth is 4.86% (active).

For `Cc1ccc(N=Nc2ccccc2)cc1`, the growth was 90.3%.

Regarding `COc1cc(-c2nn(-c3cccc(NC(=O)CCNc4ccc(N5CCOCC5)cc4)c3)cc2-c2ccncc2)ccc1Cl`, the growth is 13.4%.

With `O=c1oc2c(cc1-c1ccc(F)cc1)C(O)Oc1ccccc1-2` (stereo not given), the growth is 84.2%.

Turning to `CCOC(=O)c1cc(C(=O)c2cc(OC)c(OC)c(OC)c2)n2ccc(-c3cc[n+](CC(=O)c4cc(OC)c(OC)c(OC)c4)cc3)cc12`, the growth is 94.3%.

`CC(CN(C)C)Oc1ccccc1NC1=C(Cl)C(=O)C(Nc2ccccc2OC(C)CN(C)C)=C(Cl)C1=O` (stereo not given): the growth is 30.6%.

On to `O=C(CCCSc1nc(-c2ccc(Cl)cc2)cc(-c2ccc(Cl)cc2)n1)NO`, for which the growth was -4.84% (active).

In the case of `CC[C@@H]1NC(=O)[C@H]([C@H](O)[C@H](C)C/C=C/c2ccc(CN3C(=O)CCCC3=O)cc2)N(C)C(=O)[C@H](C(C)C)N(C)C(=O)[C@H](CC(C)C)N(C)C(=O)[C@H](CC(C)C)N(C)C(=O)[C@@H](C)NC(=O)[C@H](C)NC(=O)[C@H](CC(C)C)N(C)C(=O)[C@H](C(C)C)NC(=O)[C@H](CC(C)C)N(C)C(=O)CN(C)C1=O`, the growth was 39%.

Take `CCNc1nc(C(F)(F)F)nc2c1sc(=S)n2-c1ccccc1`: the growth was 94%.

As for `COc1cc2c3c(n(C4CCN(C)CC4)c(=O)c2cc1OC)-c1cc2c(cc1C3=O)OCO2`, the growth was 46.7%.

As for `Cc1cc(C)nc(NS(=O)(=O)c2ccc(Nc3nc4nc(NCc5ccccc5)nc(-c5ccc(O)cc5)c4c(=O)[nH]3)cc2)n1`, the growth was 27.3%.

Consider `Oc1ccc(/C=N/N=C2c3ccccc3-c3ccccc32)c(O)c1`, for which the growth was 101%.

As for `CN1CCN(CC(=O)Nc2cccc(-n3cc(-c4ccncc4)c(-c4ccc(Cl)c(O)c4)n3)c2)CC1`, the growth is 21.8%.

On to `CNS(=O)(=O)Oc1ccc(-c2ccc3occc3c2)cc1`, for which the growth was 92.9%.

For `Cc1n[nH]c(C)c1N=Nc1cccc2c1C(=O)c1ccccc1C2=O`, the growth was 99.4%.

Regarding `Clc1ccc(C2=NN=C3C(Cc4ccccc4)=Nc4ccccc4N3C2)cc1`, the growth was 86.3%.

Consider `CCOC(=O)N/N=C/c1ccc(OC)c(OC)c1`, for which the growth was 101%.

Turning to `COc1cc(-c2nn(-c3cccc(NC(=O)NCCNC(=O)c4ccccc4)c3)cc2-c2ccncc2)ccc1Cl`, the growth is -56.9% (active).

`CCOC(=O)c1cc(C(=O)c2cc(OC)c(OC)c(OC)c2)n2ncc3ccccc3c12`: the growth was 72.5%.

In the case of `NC1=CC(=O)C(=O)c2cccnc21`, the growth was 77.3%.

Take `COc1ccc(Cl)cc1Nc1nc(C(F)(F)F)ccc1C(=O)N/N=C/c1cc(OC)c(OC)c(OC)c1`: the growth is 19.8%.

In the case of `COc1ccc(C(c2ccc(OCCN(C)C)cc2)c2cc3ccccc3c3ccccc23)cc1` (stereo not given), the growth was 58%.

As for `COc1cc(C(=O)/C=C/c2c[nH]c3ccccc23)cc(OC)c1OC`, the growth is 16.9%.

Regarding `CC(C)(C)OC(=O)CC(S(=O)(=O)c1ccccc1)S(=O)(=O)c1ccccc1`, the growth is 110%.

For `CC(C)(C)OC(=O)CN1CCc2c(sc3ncnc(N/N=C/c4cccc5ccccc45)c23)C1`, the growth was 51.5%.
